From PubChem BioAssay AID1671202 (University of Kansas High Throughput Screening Laboratory, 2021)
Values joined by “and” are separate entries in the source; they are usually repeats but may differ in a detail not shown here. Equal entries are not always repeated. In all, about 190,000 compounds went through this assay and about 6,900 (3.6%) were called active. Many of the other results were omitted from the sample, so actives are more common in it than they were. Unmarked numbers belong to inactive results. No stated cut-off is given here; in the data, active means inhibition above about 50%; inactive means the rest.

The compounds below were run against Huntingtin (Homo sapiens) (UniProt P42858) (assay: mutant huntingtin-calmodulin interaction inhibitors – biochemical, AlphaScreen, primary screen (AID 1671202;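 further: 0% = both proteins with DMSO and 100% = one protein alone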)). Conditions: AlphaScreen His-mHTT/GST-CaM binding, luminescence; at 15 µM; stronger effect = higher value.
Sequence of Huntingtin (Homo sapiens) (P42858 whole entry, looked up, stated change not applied): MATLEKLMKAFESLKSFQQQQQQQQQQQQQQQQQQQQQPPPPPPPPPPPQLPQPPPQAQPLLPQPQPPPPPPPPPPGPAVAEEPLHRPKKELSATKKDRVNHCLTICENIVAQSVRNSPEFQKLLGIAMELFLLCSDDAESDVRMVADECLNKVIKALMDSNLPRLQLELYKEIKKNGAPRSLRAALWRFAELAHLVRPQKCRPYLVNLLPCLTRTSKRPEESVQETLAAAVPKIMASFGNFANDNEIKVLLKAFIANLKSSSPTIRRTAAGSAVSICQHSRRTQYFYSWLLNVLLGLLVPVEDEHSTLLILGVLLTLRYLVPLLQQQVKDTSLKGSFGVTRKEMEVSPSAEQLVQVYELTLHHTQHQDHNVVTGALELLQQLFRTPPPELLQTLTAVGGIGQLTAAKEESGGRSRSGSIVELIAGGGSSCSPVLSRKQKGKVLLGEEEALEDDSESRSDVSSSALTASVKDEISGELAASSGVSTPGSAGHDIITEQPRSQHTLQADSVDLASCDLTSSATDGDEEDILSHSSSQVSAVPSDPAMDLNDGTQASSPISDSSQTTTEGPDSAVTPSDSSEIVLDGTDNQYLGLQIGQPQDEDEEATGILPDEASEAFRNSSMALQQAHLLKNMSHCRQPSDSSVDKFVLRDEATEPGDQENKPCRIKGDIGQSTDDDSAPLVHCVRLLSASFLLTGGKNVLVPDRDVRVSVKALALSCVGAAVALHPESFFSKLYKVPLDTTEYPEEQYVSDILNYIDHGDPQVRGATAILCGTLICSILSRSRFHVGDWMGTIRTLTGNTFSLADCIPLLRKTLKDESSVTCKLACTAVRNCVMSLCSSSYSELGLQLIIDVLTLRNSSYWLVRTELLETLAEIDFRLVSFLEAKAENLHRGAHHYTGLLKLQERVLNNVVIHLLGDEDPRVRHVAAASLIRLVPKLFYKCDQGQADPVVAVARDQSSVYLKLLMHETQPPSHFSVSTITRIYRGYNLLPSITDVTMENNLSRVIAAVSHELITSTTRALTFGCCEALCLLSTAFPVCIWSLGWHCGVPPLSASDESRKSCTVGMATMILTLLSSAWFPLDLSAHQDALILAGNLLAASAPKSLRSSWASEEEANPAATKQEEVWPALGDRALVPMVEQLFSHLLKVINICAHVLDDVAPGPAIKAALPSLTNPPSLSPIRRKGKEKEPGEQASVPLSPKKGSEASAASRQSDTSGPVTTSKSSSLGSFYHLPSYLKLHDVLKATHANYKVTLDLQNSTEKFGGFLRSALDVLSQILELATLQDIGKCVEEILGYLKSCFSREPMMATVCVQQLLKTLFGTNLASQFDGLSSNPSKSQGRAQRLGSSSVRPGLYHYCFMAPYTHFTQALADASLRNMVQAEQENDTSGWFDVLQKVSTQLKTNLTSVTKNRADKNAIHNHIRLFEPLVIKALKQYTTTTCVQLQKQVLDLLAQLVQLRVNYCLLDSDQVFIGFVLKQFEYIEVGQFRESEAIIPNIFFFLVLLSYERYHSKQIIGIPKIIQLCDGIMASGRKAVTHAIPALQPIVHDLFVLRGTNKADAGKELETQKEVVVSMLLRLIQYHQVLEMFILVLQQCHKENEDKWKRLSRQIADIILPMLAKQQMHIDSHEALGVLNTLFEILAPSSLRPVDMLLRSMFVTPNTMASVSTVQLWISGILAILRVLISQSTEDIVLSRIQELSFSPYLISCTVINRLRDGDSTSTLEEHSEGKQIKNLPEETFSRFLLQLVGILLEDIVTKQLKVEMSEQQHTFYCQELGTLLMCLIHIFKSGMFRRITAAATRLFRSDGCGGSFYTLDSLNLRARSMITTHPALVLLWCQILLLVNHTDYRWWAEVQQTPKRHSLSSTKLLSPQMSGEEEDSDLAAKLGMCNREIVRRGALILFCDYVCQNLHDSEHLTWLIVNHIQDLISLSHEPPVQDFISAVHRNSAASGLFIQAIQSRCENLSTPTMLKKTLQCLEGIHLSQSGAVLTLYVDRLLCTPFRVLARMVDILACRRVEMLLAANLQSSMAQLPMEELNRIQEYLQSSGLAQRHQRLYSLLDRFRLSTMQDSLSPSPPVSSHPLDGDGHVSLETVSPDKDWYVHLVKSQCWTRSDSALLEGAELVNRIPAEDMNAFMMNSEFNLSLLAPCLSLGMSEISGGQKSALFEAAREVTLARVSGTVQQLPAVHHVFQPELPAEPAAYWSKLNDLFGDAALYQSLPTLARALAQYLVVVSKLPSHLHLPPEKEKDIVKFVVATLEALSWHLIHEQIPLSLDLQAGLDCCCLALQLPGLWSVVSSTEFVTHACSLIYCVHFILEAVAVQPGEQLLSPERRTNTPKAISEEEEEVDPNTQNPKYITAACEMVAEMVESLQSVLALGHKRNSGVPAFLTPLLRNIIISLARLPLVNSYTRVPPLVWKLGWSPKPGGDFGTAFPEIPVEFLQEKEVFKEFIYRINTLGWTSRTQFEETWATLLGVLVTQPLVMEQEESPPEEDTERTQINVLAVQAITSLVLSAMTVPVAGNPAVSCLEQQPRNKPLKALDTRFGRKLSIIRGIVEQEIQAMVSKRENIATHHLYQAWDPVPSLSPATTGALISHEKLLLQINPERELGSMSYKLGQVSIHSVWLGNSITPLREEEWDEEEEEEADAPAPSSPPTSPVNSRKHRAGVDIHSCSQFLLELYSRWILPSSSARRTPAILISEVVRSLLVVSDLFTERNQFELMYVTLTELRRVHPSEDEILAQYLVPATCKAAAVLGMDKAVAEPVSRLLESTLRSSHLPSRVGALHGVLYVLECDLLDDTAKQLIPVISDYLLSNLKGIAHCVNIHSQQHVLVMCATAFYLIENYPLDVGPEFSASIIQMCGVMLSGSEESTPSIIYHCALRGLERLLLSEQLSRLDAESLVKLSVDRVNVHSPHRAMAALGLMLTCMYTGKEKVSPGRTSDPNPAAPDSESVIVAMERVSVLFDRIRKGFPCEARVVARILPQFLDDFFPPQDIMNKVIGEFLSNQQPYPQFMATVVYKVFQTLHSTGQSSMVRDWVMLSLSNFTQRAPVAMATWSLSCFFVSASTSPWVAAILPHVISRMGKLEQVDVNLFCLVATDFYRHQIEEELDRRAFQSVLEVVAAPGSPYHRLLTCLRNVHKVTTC

Compound	inhibition
O=[N+]([O-])c1cccc(C(Cl)Cl)c1	-5.2%
CCCn1c(=O)cc(C)c2ccc(OCC(=O)N3CCN(C)CC3)cc21	-3.5%
CC(C)(CNc1ccc([N+](=O)[O-])c2cccnc12)CNS(=O)(=O)c1ccc(Cl)cc1	54% (active)
COC(=O)c1ccc2[se]c(CC3CCCCC3)c(I)c2c1	-13.6%
CCCCS(=O)(=O)N1CCC2(C1)C(=O)N(C)c1ccc(OC)cc12 (stereo not given)	12.5%
CC(C)c1cc(=O)n2c(n1)SCC2CC(=O)N1CC2CC(C1)c1cccc(=O)n1C2 (stereo not given)	-1.2%
CCN(CC)CCNc1ccc([N+](=O)[O-])c2cccnc12	-2.5% and 9%
CCOC(=O)c1ccc(NC(=O)c2cccn(Cc3ccc(C(F)(F)F)cc3)c2=O)cc1	83.3% (active)
O=c1cccc2n1CC1CC2CN(Cc2cc(Cl)ccc2O)C1 (stereo not given)	3.2%
Nc1ccc(-c2ccc(N)c(N)c2)cc1N	92.1% (active)
CCN(CC)CC#CCOc1ccccc1	-4.9%
CC(=O)c1ccc(OC(NC(=O)Cc2ccccc2)C(Cl)(Cl)Cl)cc1 (stereo not given)	50% (active)
Cc1csc(NC(=O)c2cccn(Cc3cccc([N+](=O)[O-])c3)c2=O)n1	-9.9%
O=[N+]([O-])c1ccc(NCCNc2ccc([N+](=O)[O-])c3cccnc23)cc1	1.26%
CC(C)CCn1c(=O)c(C(=O)Nc2ccccn2)c(O)c2ccccc21	-1%
CN1CCN(c2nnc(C(F)(F)F)s2)CC1	-5%
Nc1ccc(Cc2ccc(N)c(Cl)c2)cc1Cl	14.7%
CC(C)CCNC(=O)CN1C(=O)C(C)N=C(c2ccccc2)c2ccccc21 (stereo not given)	5%
COc1ccc(CCC(=O)N2CCC3(C2)C(=O)N(C)c2ccc(OC)cc23)cc1 (stereo not given)	6.74%
O=C(Cc1c[nH]c2ccccc12)N1CCCN(C2CCN(Cc3ccc(F)cc3)C2=O)CC1 (stereo not given)	44.9%
